Assay results published in PubChem BioAssay.
A number with no mark means an inactive call. The source made the active and inactive calls.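 How the source made its calls, unless noted: active means growth inhibition above 50% at the single 2 µM test dose, taken to imply half-maximal potency below 2 µM; inactive means the rest.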

Assay: antimalarial activity against Dd2 strain (AID 2302);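 further: 0% = DMSO untreated growth and 100% = chloroquine plus artemisinin killed control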
Conditions: P. falciparum Dd2 in RBCs, LDH growth readout, 72 h; at 2 µM; stronger effect = higher value

| SMILES | growth inhibition |
| --- | --- |
| COC(=O)C(=C(C)C)N1C(=O)[C@@H](NC(=O)OCc2ccccc2)[C@H]1SS[C@@H]1[C@H](NC(=O)OCc2ccccc2)C(=O)N1C(C(=O)OC)=C(C)C | 96% (active) |
| CCCCN(CCCC)CCC(O)C(=Cc1ccc(Cl)cc1Cl)c1ccc(C(F)(F)F)cc1N (stereo not given) | 99% (active) |
| CCc1ccc(-n2cc(C(=O)c3cc(Br)ccc3O)cc(C#N)c2=O)cc1 | 30% |
| Oc1cccc(Nc2ccnc3cc(-c4cc5ccccc5o4)ccc23)c1 | 71% (active) |
| Cc1cc(C2CCN(CCCCNC(=O)c3ccc(NC(=O)c4ccc(Cl)cc4)cc3)CC2)c(C)cc1OCc1ccncc1 | 92% (active) |
| COc1ccc2nccc(NN=Cc3ccc([N+](=O)[O-])cc3)c2c1 | 68% (active) |
| COc1ccccc1C1CCN(C2CCC(NC(=O)c3cc(-c4ccc(Cl)cc4)cs3)CC2)CC1 (stereo not given) | 100% (active) |
| Cc1cc(Nc2ccc(Cl)cc2)n2nc(C(F)(F)F)nc2n1 | 95% (active) |
| COc1ccc2nccc([C@@H](O)CN3CCC(NCc4cc5ccccc5[nH]c4=O)CC3)c2c1 | -3% |
| Nc1c(Cl)cc(C(O)CNCCCCCOCCc2ccccc2)cc1C(F)(F)F (stereo not given) | 96% (active) |
| COc1ccc(-c2cnc3ccc(NCc4ccc(F)cc4)nn23)cc1OC | 99% (active) |
| CCCN(CCC)C(=O)c1cc(C(=O)N[C@@H](Cc2ccccc2)[C@H](O)CNC2CC2)cc(N2CCCCS2(=O)=O)c1 | 98% (active) |
| CN(C)CCOc1ccc(-c2cc(-c3ccc(Cl)c(O)c3)c(-c3ccncc3)o2)cc1 | 99% (active) |
| O=C(Nc1ccc(C(=O)Nc2cccc(C3=NCCN3)c2)cc1)Nc1ccc(C2=NCCN2)cc1 | 98% (active) |
| Cc1cc(C(=O)NCc2ccc(-c3c(C)noc3C)cc2)n(-c2ccccc2)n1 | 90% (active) |
| O=C1OC2(CN1CC1CCN(Cc3ccc(O)c(Cl)c3)CC1)c1ccccc1-c1ccccc12 | 96% (active) |
| Cc1cc(O)c(CN(C)Cc2ccc3c(c2)OCCO3)cc1C(C)C | 47% |
| O=C(Nc1ccc2c(c1)CCNCC2)c1ccc(-c2ccc(Cl)cc2)cc1 | 38% |
| COc1cc(Cc2cnc(N)nc2N)cc(CC(C)O)c1O (stereo not given) | 2% |
| O=C(Nc1ccc(C(F)(F)F)cc1)N[C@H]1CCN(CCCCCNC(=O)[C@@H]2C[C@H]2c2ccc(Cl)c(Cl)c2)C1 | -1% |

| SMILES | growth inhibition |
| --- | --- |
| CN(C)CCNC(=O)c1ccc2c(c1)ncn2-c1cc(OCc2ccccc2C(F)(F)F)c(C(N)=O)s1 (tested in a mixture with another compound) | 8% |
| CCCCCCOc1ccc(C(=O)N(Cc2ccccc2)c2c(-c3ccccc3)nc3cc(C)ccn23)cc1 | 96% (active) |
| CN(C)CCn1c(N)c(-c2nc3ccccc3s2)c2nc(C#N)c(C#N)nc21 | 40% |
| Cc1nc(N)nc(N)c1CCCOc1cccc(Cl)c1 | -1% |
| CCCC(C)Nc1nc(C)cc(N[C@@H](CC(C)C)C(=O)NCc2cccc(F)c2)n1 (stereo not given in full) | 63% (active) |
| Cc1ccc(NC(=O)c2ccc(N3CCN(c4ccncc4)CC3)cc2)cc1F | 79% (active) |
| CC(CCCCOCCc1ccccc1)NCC(O)c1cc(Cl)c(N)c(Cl)c1 (stereo not given) | 95% (active) |
| O=C(Nc1ccc2nc(-c3ccc4nc(NC(=O)C5CCCCC5)sc4c3)[nH]c2c1)C1CCCCC1 | 68% (active) |
| Brc1cc2c(cc1C=NNc1nc(Nc3ccccc3)nc(Nc3ccccc3)n1)OCO2 | 32% |
| Cc1cc(NCCCCCCN)nc(Nc2ccc(Cl)cc2)n1 | 26% |
| CCCCCCCCCN1CC[C@@H](CCCc2ccnc3ccc(O)cc23)[C@@H](CC)C1 | 59% (active) |
| CCOC(=O)C1=C(C)NC2=C(C(=O)CC(C)(C)C2)C1c1ccc(Cl)cc1 (stereo not given) | 84% (active) |
| CN1CCN(CCCN(Cc2cccc(-c3cccc(CNCCc4ccccc4)c3)c2)C(=O)Nc2ccccc2)CC1 | 82% (active) |
| Fc1cc(CN2CCCC2)ccc1OCCCN1CCN(c2cccc(Cl)c2Cl)CC1 | 15% |
| O=C(Nc1ccccc1F)NC1CCN(c2ccnc(Nc3ccc(F)cc3)n2)CC1 | 63% (active) |
| N/C(=N/C(=NCCCCCCN=C(/N=C(/N)Nc1ccc(Cl)cc1)N1CCOCC1)N1CCOCC1)Nc1ccc(Cl)cc1 | 91% (active) |
| COc1ccc(S(=O)(=O)Nc2cc(Br)cc3c2OCCC3)cc1N1CCN(C(=O)C(Cl)(Cl)Cl)CC1 | 51% (active) |
| COc1ccc(CC(=O)Nc2ccc(Nc3nc(C)cc(N4CCCC4)n3)cc2)cc1 | 65% (active) |
| CCOCCCNc1sc(S(=O)(=O)c2ccccc2)nc1S(=O)(=O)c1ccc(C)cc1 | 87% (active) |
| N#Cc1cc(C(=O)Nc2ccccc2)c(N)nc1SCC(=O)Nc1ccc(Br)cc1 | 66% (active) |

Assay: human hepatoma cell viability loss – ATP luminescence, cytotoxicity control for P. falciparum antimalarial project, primary screen (AID 2303;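 active means inhibition above 50%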;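 further: 0% = DMSO wells and 100% = digitonin-killed cells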)
Conditions: HepG2 viability, 24-48 h, at 10 µM, stronger effect = higher value

| SMILES | inhibition |
| --- | --- |
| COC(=O)C(=C(C)C)N1C(=O)[C@@H](NC(=O)OCc2ccccc2)[C@H]1SS[C@@H]1[C@H](NC(=O)OCc2ccccc2)C(=O)N1C(C(=O)OC)=C(C)C | 18% |
| CCCCN(CCCC)CCC(O)C(=Cc1ccc(Cl)cc1Cl)c1ccc(C(F)(F)F)cc1N (stereo not given) | -9% |
| CCc1ccc(-n2cc(C(=O)c3cc(Br)ccc3O)cc(C#N)c2=O)cc1 | 9% |
| Oc1cccc(Nc2ccnc3cc(-c4cc5ccccc5o4)ccc23)c1 | 9% |
| Cc1cc(C2CCN(CCCCNC(=O)c3ccc(NC(=O)c4ccc(Cl)cc4)cc3)CC2)c(C)cc1OCc1ccncc1 | 33% |
| COc1ccc2nccc(NN=Cc3ccc([N+](=O)[O-])cc3)c2c1 | 9% |
| COc1ccccc1C1CCN(C2CCC(NC(=O)c3cc(-c4ccc(Cl)cc4)cs3)CC2)CC1 (stereo not given) | 61% (active) |
| Cc1cc(Nc2ccc(Cl)cc2)n2nc(C(F)(F)F)nc2n1 | 5% |
| COc1ccc2nccc([C@@H](O)CN3CCC(NCc4cc5ccccc5[nH]c4=O)CC3)c2c1 | -6% |
| Nc1c(Cl)cc(C(O)CNCCCCCOCCc2ccccc2)cc1C(F)(F)F (stereo not given) | 3% |
| COc1ccc(-c2cnc3ccc(NCc4ccc(F)cc4)nn23)cc1OC | 35% |
| CCCN(CCC)C(=O)c1cc(C(=O)N[C@@H](Cc2ccccc2)[C@H](O)CNC2CC2)cc(N2CCCCS2(=O)=O)c1 | -3% |
| CN(C)CCOc1ccc(-c2cc(-c3ccc(Cl)c(O)c3)c(-c3ccncc3)o2)cc1 | 39% |
| O=C(Nc1ccc(C(=O)Nc2cccc(C3=NCCN3)c2)cc1)Nc1ccc(C2=NCCN2)cc1 | -16% |
| Cc1cc(C(=O)NCc2ccc(-c3c(C)noc3C)cc2)n(-c2ccccc2)n1 | 4% |
| O=C1OC2(CN1CC1CCN(Cc3ccc(O)c(Cl)c3)CC1)c1ccccc1-c1ccccc12 | 32% |
| Cc1cc(O)c(CN(C)Cc2ccc3c(c2)OCCO3)cc1C(C)C | 10% |
| O=C(Nc1ccc2c(c1)CCNCC2)c1ccc(-c2ccc(Cl)cc2)cc1 | 71% (active) |
| COc1cc(Cc2cnc(N)nc2N)cc(CC(C)O)c1O (stereo not given) | -2% |
| O=C(Nc1ccc(C(F)(F)F)cc1)N[C@H]1CCN(CCCCCNC(=O)[C@@H]2C[C@H]2c2ccc(Cl)c(Cl)c2)C1 | 41% |

| SMILES | inhibition |
| --- | --- |
| CN(C)CCNC(=O)c1ccc2c(c1)ncn2-c1cc(OCc2ccccc2C(F)(F)F)c(C(N)=O)s1 (tested in a mixture with another compound) | -9% |
| CCCCCCOc1ccc(C(=O)N(Cc2ccccc2)c2c(-c3ccccc3)nc3cc(C)ccn23)cc1 | -8% |
| CN(C)CCn1c(N)c(-c2nc3ccccc3s2)c2nc(C#N)c(C#N)nc21 | 4% |
| Cc1nc(N)nc(N)c1CCCOc1cccc(Cl)c1 | 16% |
| CCCC(C)Nc1nc(C)cc(N[C@@H](CC(C)C)C(=O)NCc2cccc(F)c2)n1 (stereo not given in full) | 1% |
| Cc1ccc(NC(=O)c2ccc(N3CCN(c4ccncc4)CC3)cc2)cc1F | 47% |
| CC(CCCCOCCc1ccccc1)NCC(O)c1cc(Cl)c(N)c(Cl)c1 (stereo not given) | -5% |
| O=C(Nc1ccc2nc(-c3ccc4nc(NC(=O)C5CCCCC5)sc4c3)[nH]c2c1)C1CCCCC1 | 84% (active) |
| Brc1cc2c(cc1C=NNc1nc(Nc3ccccc3)nc(Nc3ccccc3)n1)OCO2 | -7% |
| Cc1cc(NCCCCCCN)nc(Nc2ccc(Cl)cc2)n1 | 25% |
| CCCCCCCCCN1CC[C@@H](CCCc2ccnc3ccc(O)cc23)[C@@H](CC)C1 | 58% (active) |
| CCOC(=O)C1=C(C)NC2=C(C(=O)CC(C)(C)C2)C1c1ccc(Cl)cc1 (stereo not given) | 4% |
| CN1CCN(CCCN(Cc2cccc(-c3cccc(CNCCc4ccccc4)c3)c2)C(=O)Nc2ccccc2)CC1 | 92% (active) |
| Fc1cc(CN2CCCC2)ccc1OCCCN1CCN(c2cccc(Cl)c2Cl)CC1 | 67% (active) |
| O=C(Nc1ccccc1F)NC1CCN(c2ccnc(Nc3ccc(F)cc3)n2)CC1 | 13% |
| N/C(=N/C(=NCCCCCCN=C(/N=C(/N)Nc1ccc(Cl)cc1)N1CCOCC1)N1CCOCC1)Nc1ccc(Cl)cc1 | -11% |
| COc1ccc(S(=O)(=O)Nc2cc(Br)cc3c2OCCC3)cc1N1CCN(C(=O)C(Cl)(Cl)Cl)CC1 | 4% |
| COc1ccc(CC(=O)Nc2ccc(Nc3nc(C)cc(N4CCCC4)n3)cc2)cc1 | 56% (active) |
| CCOCCCNc1sc(S(=O)(=O)c2ccccc2)nc1S(=O)(=O)c1ccc(C)cc1 | -8% |
| N#Cc1cc(C(=O)Nc2ccccc2)c(N)nc1SCC(=O)Nc1ccc(Br)cc1 | 11% |
